# PubChem BioAssay AID777 (Sanford-Burnham Center for Chemical Genomics, 2007)
# About 19,000 (20%) of roughly 96,000 compounds were called active.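 The calls were made as follows: active = blocking of liver enzyme CYP2C9 beyond about 50% at 5 µM (limit read from the data); inactive = the rest.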 Not all results are given here.
# Biological target: Cytochrome P450 2C9 (Homo sapiens) (UniProt P11712)
# Experiment: blockers of cytochrome P450 2C9 activity – biochemical, luminescence, ADME assay, primary screen (AID 777)
# Settings: CYP2C9 Supersomes, luciferin-H conversion, at 5 µM, active compounds read high
# Sequence of Cytochrome P450 2C9 (Homo sapiens) (P11712 whole entry, looked up): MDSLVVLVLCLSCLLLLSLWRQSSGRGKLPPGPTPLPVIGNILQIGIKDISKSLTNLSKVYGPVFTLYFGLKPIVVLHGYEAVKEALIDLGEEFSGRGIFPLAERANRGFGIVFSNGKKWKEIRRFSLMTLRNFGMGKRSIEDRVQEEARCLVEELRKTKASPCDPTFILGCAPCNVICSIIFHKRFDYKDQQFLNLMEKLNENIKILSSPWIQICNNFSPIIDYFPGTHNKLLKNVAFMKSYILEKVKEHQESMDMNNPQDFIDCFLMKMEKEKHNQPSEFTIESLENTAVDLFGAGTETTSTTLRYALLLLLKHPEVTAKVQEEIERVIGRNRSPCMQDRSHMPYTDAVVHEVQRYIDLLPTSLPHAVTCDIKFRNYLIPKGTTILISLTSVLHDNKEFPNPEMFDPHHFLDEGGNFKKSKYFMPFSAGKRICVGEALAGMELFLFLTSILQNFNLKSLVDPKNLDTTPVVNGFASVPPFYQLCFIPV
row,Structure (SMILES),inhibition
1,O=c1[nH]nc(Cc2ccccn2)c2ccccc12,-9.2% (inactive)
2,COc1ccc(N(CC(=O)NC2CCCCCCC2)S(=O)(=O)c2c(C)nn(C)c2C)cc1,40.5% (inactive)
3,Cc1ccc(C(=O)CSc2nnc(Cn3nnc4ccccc43)n2C)cc1,20.6% (inactive)
4,CC(C)Oc1ccc(Oc2ccc(C(F)(F)F)cn2)cc1,23.3% (inactive)
5,Nc1nc(C23CC4CC(CC(C4)C2)C3)cs1,73.6% (active)
6,CCOc1cc2c(cc1OCC)C(C(=O)O)C(c1ccc(OC)c(O)c1)N(C)C2=O (stereo not drawn),-10% (inactive)
7,O=C(Nc1ccc(Cl)cn1)c1cnn2cccnc12,11.4% (inactive)
8,CCCCn1c(=S)[nH]c2ncccc2c1=O,13.8% (inactive)
9,CC1C(c2ccccc2)=[N+]([O-])C2(CCCC2)N1O (stereo not drawn),37.7% (inactive)
10,COc1cccc2sc(Nc3nc(C)c(C(C)=O)s3)nc12,64.5% (active)
11,O=C(CC(NS(=O)(=O)c1ccc(Cl)cc1)c1ccco1)NC1CCCC1 (stereo not drawn),18.5% (inactive)
12,Cc1ccc(-c2n[nH]c(=S)n2/N=C/c2cc3c(cc2[N+](=O)[O-])OCO3)cc1,18% (inactive)
13,N#C/C(=C1/CCCN1)c1ccccn1,7.3% (inactive)
14,CCn1c(CNc2ccc(OC)cc2)nnc1SCC(=O)c1ccc(OC)cc1,25.4% (inactive)
15,CCn1c(SCC(=O)c2ccc(Cl)s2)nnc1-c1cccs1,69.2% (active)
16,COc1ccc(C(=O)Nc2c(N)nc(SCC(=O)N3CCC(C)CC3)[nH]c2=O)cc1OC,-5.6% (inactive)
17,COc1ccc2[nH]c3ccc(OC)cc3c2c1,26.8% (inactive)
18,O=C(CSCc1c(F)cccc1Cl)NCC1CCCO1 (stereo not drawn),-7.5% (inactive)
19,O=C(/C=C/c1cccs1)c1cc(Cl)ccc1OC(=O)N1CCOCC1,28.1% (inactive)
20,CCn1c2ccccc2c2cc(NC(=S)N3CCOCC3)ccc21,-46.3% (inactive)
21,O=C(COC(=O)c1ccccc1NC(=O)c1ccco1)Nc1ccc2c(c1)OC(F)(F)O2,76.1% (active)

row,Structure (SMILES),inhibition
1,CNC(=S)NNC(=O)c1sccc1OCc1ccccc1,12.2% (inactive)
2,O=C(OCC(=O)N1CCN(C(=O)c2ccco2)CC1)c1ccccc1Cc1ccccc1,31.9% (inactive)
3,Cc1occc1C(=O)NNC(=S)NCC(C)C,12.4% (inactive)
4,Cc1cc(C(=O)CSc2nc(N)cc(=O)[nH]2)c(C)n1CCc1ccc(Cl)cc1,11.4% (inactive)
5,Cc1ccccc1Nc1nc(N)nc(CN2CCN(c3ccccn3)CC2)n1,23.8% (inactive)
6,CCOC(=O)c1nc(Nc2ccc(C(=O)OC)cc2)c2ccccc2n1,59.5% (active)
7,Cn1c(SCC(=O)Nc2cccc(NC(=O)c3cccs3)c2)nnc1-c1ccncc1,89.8% (active)
8,COC(=O)c1ccc(Sc2ccc(F)cc2)c(N)c1,43.1% (inactive)
9,Clc1cccc(-c2nc3nc4ccccc4nc3n2Cc2ccco2)c1,52.8% (active)
10,CCOc1cccc(C(=O)Nc2cccnc2)c1,4.7% (inactive)
11,Cn1nc([N+](=O)[O-])nc1Sc1ccc(C(C)(C)C)cc1,12.1% (inactive)
12,O=C(Nc1ccc2nc3n(c(=O)c2c1)CCCCC3)c1ccccc1Cl,41.7% (inactive)
13,COCCNC(=O)Cn1cc2c(n1)CCCCC2,1.8% (inactive)
14,O=C(NCCN1CCN(Cc2ccccc2)CC1)c1cc2c(=O)[nH]c3ccccc3c2s1,31% (inactive)
15,CCCC(CCC(=O)OC)(C(=O)OCC)c1csc(N)n1 (stereo not drawn),30.1% (inactive)
16,Cn1c(C(=O)NCCCN2CCCCC2)cc2sccc21,6.6% (inactive)
17,C=CCn1c(C)cc(C(=O)CN2C(=O)c3ccccc3C2=O)c1C,-61.6% (inactive)
18,CSc1ccc(C#N)cc1NC(=O)c1cccc(Cl)c1,18.2% (inactive)
19,O=C(CN(c1ccc2c(c1)OCCO2)S(=O)(=O)c1ccccc1)Nc1ccc2c(c1)OCO2,92.2% (active)
20,O=S(=O)(Cc1cc(Sc2ccccc2)nc(-c2ccccc2)n1)c1ccccc1,52.5% (active)
21,O=C(NCC1CCCO1)C(C(=O)c1ccccc1)n1cc(Cl)ccc1=O (stereo not drawn),-9.3% (inactive)

row,Structure (SMILES),inhibition
1,CCCCn1c(SCC(=O)NCC2CCCO2)nc2ccc(N3CCOCC3)cc2c1=O (stereo not drawn),74.1% (active)
2,Cc1ccc2nc(NC3=NCN(CCc4ccccc4)CN3)nc(C)c2c1,-5.5% (inactive)
3,O=C(O)CCC(=O)N(Cc1cccs1)Cc1cccs1,31.5% (inactive)
4,COc1ccc(CNC(=O)C2CCN(S(=O)(=O)N3CCOCC3)CC2)cc1,-2.7% (inactive)
5,C[C@H](NC(=O)OC(C)(C)C)c1nnc(SCC(N)=O)o1,30.9% (inactive)
6,Cc1cc(C)nc(N2CCN(c3ncnc4c3oc3ccccc34)CC2)n1,-20.3% (inactive)
7,N#CCCN(CCC#N)c1nnc(-c2ccccc2)s1,2.8% (inactive)
8,COc1ccc(C(C)=O)cc1CN1C(=O)NC2(CCCCC2C)C1=O (stereo not drawn),9.5% (inactive)
9,O=C(c1ccccn1)c1ncc(C(F)(F)F)cc1Cl,11.2% (inactive)
10,N#CCSc1nc2ccccc2c(=O)n1-c1ccccc1,30.4% (inactive)
11,Cc1cc(=O)oc(C)c1C(=O)NCc1ccc(F)cc1,51.6% (active)
12,CCOC(=O)c1[nH]cnc1C(=O)NC1CCCCC1,28.5% (inactive)
13,CCN(CC)c1ccc2cc(C(=O)O)c(=O)oc2c1,-7.5% (inactive)
14,Cc1ccc2nc(Nc3ccccc3O)nc(-c3ccccc3)c2c1,13.8% (inactive)
15,CCOC(=O)c1nc(N)sc1C(=O)OCC,4.2% (inactive)
16,Fc1ccc(OCc2nn3c(Cn4nnc5ccccc54)nnc3s2)cc1,23.6% (inactive)
17,O=C(c1ccc2c(c1)N(Cc1ccc(F)cc1)C(=O)CS2)N1CCOCC1,1.7% (inactive)
18,O=S(=O)(c1cccc(S(=O)(=O)N2CCC(n3nnc4ccccc43)CC2)c1)N1CCCCC1,88.3% (active)
19,O=C(Cn1c(-c2ccc(Cl)cc2)noc1=O)N1CCN(c2ccccc2F)CC1,1.4% (inactive)
20,CC(C)(C)c1ccc(OC2=CS(=O)(=O)c3ccccc32)cc1,79% (active)
21,COc1nc(-c2ccc(Cl)cc2)ccc1-c1noc(-c2cccs2)n1,23.2% (inactive)
